PubChem BioAssay AID868 (SRMLSC, 2007)
The campaign covered roughly 190,000 compounds. About 3,500 (1.8%) were called active. Shown is part of a subset that was picked to be rich in actives. Unmarked numbers belong to inactive results.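 How the source made its calls: active means inhibition above a set limit, 3 SD over mean compound inhibition (cut at about 8.4% in these data); inactive means the rest.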

Assay: RAM signaling blockers in budding yeast – dse1pr::URA3 reporter, 5-FOA selection, primary screen (AID 868);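 further: 0% = DMSO-only wells with no growth and 100% = 10 µM 1-NA-PP1 full growth; inhibition rescues growth on 5-FOA so higher OD means more RAM inhibition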
Conditions: S. cerevisiae dse1pr::URA3 reporter, 5-FOA growth OD615, 2 d; at 50 µM; active compounds read high; analog-sensitive cbk1-as2 kinase mutant strain
O=C(O)CSc1nnc(-c2ccc3c(c2)OCO3)n1-c1ccccc1 gave an inhibition of 3.54%. With CCc1nnc(NC(=O)c2sc3nc(C)cc(COC)c3c2N)s1 the inhibition was 1.25%. COc1cc(OC)cc(-c2nnc(N(C)C(=O)c3ccncc3)s2)c1 gave an inhibition of 0.96%. Work on COc1cccc(OC)c1C(=O)Nc1ccc(N2CCCCC2)cc1 yielded an inhibition of 0.91%. Compound O=C(NN=C1CCC(=NNC(=O)c2cccnc2)CC1)c1cccnc1 has an inhibition of 1.46%. In the case of COC(=O)c1cc2occc2n1Cc1nc(-c2ccccc2C)oc1C, the inhibition is reported as 10.4% (active). With COc1ccc(C2CC(c3cccs3)=NN2C(=O)COC(=O)c2cc3ccccc3cc2O)cc1OC (stereo unspecified) the inhibition was 4.23%. In the case of CC(=O)Nc1ccc(S(=O)(=O)Nc2ccc(-c3ccc4nnc(C)n4n3)cc2)cc1, the inhibition is reported as 1.24%. Work on Cc1ccc(S(=O)(=O)N2CCOCC2)cc1C(=O)OC1CCCCC1=O (stereo unspecified) yielded an inhibition of 0.38%. O=C(CCC1CCCN(Cc2ccc(O)c(Cl)c2)C1)NCc1ccccc1F (stereo unspecified) showed an inhibition of 1.23%. COc1ccc(NC(=O)COC(=O)CNC(=O)C2CCCCC2)cc1 gave an inhibition of 0.13%. Work on CC(NC(=O)CCC(=O)N1CCN(S(=O)(=O)c2ccc(Cl)cc2)CC1)c1ccccc1 (stereo unspecified) yielded an inhibition of 2.73%. With N#CC(=C1CCCC1)c1nc(-c2ccc(Cl)cc2)cs1 the inhibition was 9.11% (active). Work on CCOC(=O)Cc1cc(=O)[nH]c(=O)[nH]1 yielded an inhibition of -0.76%. With COc1ccc(Cl)cc1NC(=O)NC(C)C(C)(C)C (stereo unspecified) the inhibition was 12.8% (active). For C=CS(=O)c1sc(Cl)c(N2CCOCC2)c1[N+](=O)[O-] (stereo unspecified), the inhibition was -1.6%. For Cc1ccc(C(=O)N/C(=C\c2ccco2)C(=O)N2CCSCC2)cc1C, the inhibition was -0.85%. In the case of CC(/C=N/NC(=O)c1ccncc1)=C\c1ccco1, the inhibition is reported as 1.91%. Compound COc1ccc(NC(=O)CN(C)S(=O)(=O)c2ccccc2)cc1OC has an inhibition of 0.34%. For Cc1ccccc1OC/C(O)=C(\C#N)c1nc2ccccc2[nH]1, the inhibition was 10.3% (active). With C=CCn1c(CCc2ccc(OC(C)C)cc2)n[nH]c1=S the inhibition was -0.6%. Cc1ccccc1C(=O)Nc1ccc(N2CCCCCC2)cc1 showed an inhibition of 1.43%. For COc1ccc(C2CC(=O)n3c(nc4ccccc43)S2)cc1OC (stereo unspecified), the inhibition was 3.3%. With CC(=O)C1C(c2ccc(Cl)cc2)c2c(n[nH]c2C)CC1(C)O (stereo unspecified) the inhibition was -0.49%. With CN1/C(=C\C(=O)c2cccnc2Cl)C(C)(C)c2ccccc21 the inhibition was 0.13%. In the case of Cc1ccc(-n2nc(C)c(/C=N/NC(=O)c3cccs3)c2Cl)cc1, the inhibition is reported as 5.29%. Work on O=C(NCc1cccs1)C(=O)NCC1OCCCN1S(=O)(=O)c1ccc(F)cc1 (stereo unspecified) yielded an inhibition of 3.25%. For COC(=O)N/N=C/c1ccc(/C=N/NC(=O)OC)cc1, the inhibition was 1.05%. With CCCCC(C(=O)OCC(=O)c1ccc(OC)cc1)N1C(=O)c2ccccc2C1=O (stereo unspecified) the inhibition was 12.2% (active). In the case of O=C(NCc1ccccc1)C1=C[C@@H](c2ccc(C(F)(F)F)cc2)C[C@@H](OCc2ccc(CO)cc2)O1, the inhibition is reported as 12.2% (active). Compound COc1ccc(NS(=O)(=O)c2ccc(NC(=O)c3ccc(N(C)S(C)(=O)=O)cc3)cc2)cc1 has an inhibition of 4.92%. Cc1cccc(N=Nc2c(C)[nH]n(-c3ccccc3)c2=O)c1 gave an inhibition of 7.54%. CC(=O)Oc1c(C(=O)c2nnc(C)o2)c(=O)n(Cc2ccccc2)c2ccccc12 gave an inhibition of 1.56%. In the case of Clc1ccc(CSc2nnc(/C=C/c3ccccc3)o2)c(Cl)c1, the inhibition is reported as 9.57% (active). O=C(c1ccncc1)c1ccc([N+](=O)[O-])cc1 gave an inhibition of 0.73%. CCn1cc(C(=O)N/N=C(/C)c2ccc(F)cc2)c(=O)c2cc(F)c(N3CCCC3)cc21 showed an inhibition of 0.79%. Work on O=C(CSc1nc2ccccc2[nH]1)N/N=C/C=C\c1ccccc1[N+](=O)[O-] yielded an inhibition of 0.9%. Compound COc1cc(OC)c(C(=O)OC(C)C(=O)Nc2cc(C(F)(F)F)ccc2Cl)cc1OC (stereo unspecified) has an inhibition of 0.5%. In the case of CCCCn1ccnc1C(=O)c1cccc(S(=O)(=O)N2c3ccccc3CC2C)c1 (stereo unspecified), the inhibition is reported as 11.4% (active). Compound CC(=O)c1cc(-c2ccccc2)n(CC(=O)NC2CCCCC2)c1C has an inhibition of 1.07%. CCOc1cc(/C=N/O)cc(Br)c1OC showed an inhibition of 0.34%. For O=C(CSCC(=O)Nc1cccc([N+](=O)[O-])c1)Nc1ccccc1, the inhibition was 0.64%. COC(=O)c1ccc(NC(=S)Nc2cccc(C)n2)cc1 showed an inhibition of 3.21%. In the case of CCC1C(=O)c2ccccc2N(C)C1=O (stereo unspecified), the inhibition is reported as 0.28%. With COc1ccc(F)c(-c2nc(CN3CCC(c4ccccc4)CC3)c(C)o2)c1 the inhibition was 1.5%. Work on O=C(OCc1nnc(-c2ccccc2)o1)c1ccc2c(c1)C(=O)N(CCc1ccccc1)C2=O yielded an inhibition of 4.12%. For Cc1ccc(-c2csc(N(Cc3ccco3)C(=O)c3cccs3)n2)cc1, the inhibition was 8.42% (active). O=C(Nc1cccc(C(F)(F)F)c1)c1cnccn1 showed an inhibition of 3.61%. COc1cc(/C=N/NC(=S)Nc2cccnc2)cc(OC)c1O showed an inhibition of 0.73%. In the case of CCCCN(C)c1ccc([N+](=O)[O-])cc1, the inhibition is reported as -1.26%. In the case of Cc1cccc(N2C(=O)C3C(c4ccccc4)OC4(C(=O)c5ccccc5C4=O)C3C2=O)c1 (stereo unspecified), the inhibition is reported as 10.5% (active). Work on Cc1sc2c(c1C)c(=O)n(-c1ccccc1)c(=O)n2CC(=O)NCC1CCCO1 (stereo unspecified) yielded an inhibition of 1.92%. Work on COc1ccc(C(CC(=O)O)NC(=O)Cc2ccccc2)cc1 (stereo unspecified) yielded an inhibition of 0.54%. CC1=C(C(=O)OCc2ccccc2)C(c2ccc(C(F)(F)F)cc2)NC(=O)N1CCCCCC(=O)O (stereo unspecified) gave an inhibition of 7.19%. For COc1ccc(OC)c(C2C3=C(N=c4s/c(=C\c5cccc(O)c5)c(=O)n42)c2ccccc2CC3)c1 (stereo unspecified), the inhibition was 12.7% (active). With COc1ccc(/C=C2/C(=O)OCc3cc(OC)c(OC)cc32)c(OC)c1 the inhibition was 7.31%. For O=C(Oc1cccc(O)c1)C1CCCCC1, the inhibition was -0.74%. With Cc1ccc(N=Nc2c(C)[nH]n(-c3ccccc3)c2=O)cc1 the inhibition was 13.2% (active). In the case of c1ccc(CSc2nnc(-c3ccco3)c(-c3ccco3)n2)cc1, the inhibition is reported as 0.53%. In the case of Cc1ccc2[nH]cc(CCCN3C(=O)c4ccccc4C3=O)c2c1, the inhibition is reported as 8.46% (active). COc1ccc(OCC(=O)Nc2cc(C)c(Cl)cc2OC)c([N+](=O)[O-])c1 gave an inhibition of 1.54%.
